Among the data in PubChem BioAssay (EPA / NIEHS) are outcome and AC50 values, retold here.

Records with an inconclusive call do not appear. Active and inactive are the calls of the source. How the source made its calls: active means hit-call score of the fitted dose curve at least 0.9, where 1 is the maximum; inconclusive means response in the unintended direction; inactive means score below 0.9.

In assay [1] the target is Luciferin 4-monooxygenase (Photinus pyralis) (UniProt P08659). The assay can be described thus: CCTE_Simmons_QuantiLum_inhib_2: CCTE's Firefly Luciferase Inhibition Assay, Simmons Lab (AID 2283767). In outline: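 Cell-free recombinant firefly luciferase (5 ng/well) in 200mM potassium phosphate with 1 mg/ml BSA, 30 min at 37C with 8 concentrations from 5 nM to 87.5 uM [final], 0.5% DMSO. Luminescence read after D-luciferin (150uM)/dATP (147uM) reagent injection, pH 7.8; triplicates.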
Luciferin 4-monooxygenase (Photinus pyralis), sequence (P08659 whole entry, looked up): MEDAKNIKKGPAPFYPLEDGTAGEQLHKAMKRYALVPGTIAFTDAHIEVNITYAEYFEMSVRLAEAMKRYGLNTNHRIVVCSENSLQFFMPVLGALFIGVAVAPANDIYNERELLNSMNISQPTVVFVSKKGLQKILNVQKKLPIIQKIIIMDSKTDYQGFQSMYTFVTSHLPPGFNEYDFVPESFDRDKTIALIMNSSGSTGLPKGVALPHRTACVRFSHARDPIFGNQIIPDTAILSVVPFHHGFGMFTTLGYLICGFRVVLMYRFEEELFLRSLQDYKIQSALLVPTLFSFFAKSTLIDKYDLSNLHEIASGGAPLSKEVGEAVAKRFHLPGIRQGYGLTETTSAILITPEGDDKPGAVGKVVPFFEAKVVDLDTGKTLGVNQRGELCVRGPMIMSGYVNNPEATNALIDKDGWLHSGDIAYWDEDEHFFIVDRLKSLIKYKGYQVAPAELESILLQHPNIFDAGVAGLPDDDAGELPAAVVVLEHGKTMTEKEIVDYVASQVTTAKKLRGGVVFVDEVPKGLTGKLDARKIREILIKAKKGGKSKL

The target in assay [2] is zebrafish Estrogen Receptor (ESR1), esr1 (gene 259252) (UniProt P57717). The assay can be described thus: ATG_zfER1_XSP1: Attagene TRANS-FACTORIAL Multi-Species (XSP1) HepG2 Assay for zebrafish Estrogen Receptor (ESR1) (AID 2283772). In outline:
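HepG2 cells transiently transfected with a GAL4-UAS reporter and chimeric zebrafish ER-Gal4, dosed 24 h with 3 nM 6-alpha-fluorotestosterone present. Reporter mRNA measured by RT-PCR and capillary electrophoresis; gain of signal versus DMSO.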

Assay [3] has as its system chicken Androgen Receptor (AR), gene 422165. The assay can be described thus: ATG_chAR_XSP1: Attagene TRANS-FACTORIAL Multi-Species (XSP1) HepG2 Assay for chicken Androgen Receptor (AR) (AID 2283768). The essentials:
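HepG2 cells transiently transfected with multiplexed GAL4-UAS reporter units expressing chimeric chicken AR-Gal4; 3 nM 6-alpha-fluorotestosterone for partial AR stimulation; 24 h after dosing, reporter mRNA by RT-PCR and capillary electrophoresis, gain-of-signal versus DMSO.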

The subject of assay [4] is zebrafish Androgen Receptor (AR), gene 100005148. The assay can be described thus: ATG_zfAR_XSP1: Attagene TRANS-FACTORIAL Multi-Species (XSP1) HepG2 Assay for zebrafish Androgen Receptor (AR) (AID 2283771). In outline:
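HepG2 cells were transiently transfected with a zebrafish AR-GAL4 reporter system and partially stimulated with 3 nM 6-alpha-fluorotestosterone. Reporter mRNA was measured after 24 h dosing by RT-PCR with capillary electrophoresis, and gain-of-signal was fitted relative to DMSO.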

For assay [5], the system named is frog Androgen Receptor (AR), gene 399456. The assay can be described thus: ATG_frAR_XSP1: Attagene TRANS-FACTORIAL Multi-Species (XSP1) HepG2 Assay for frog Androgen Receptor (AR) (AID 2283770).
A short description of assay [6]: ArunA_Migration_hNC: ArunA Biomedical's Oris Neural Crest (hNC) Cell Migration Assay (AID 2283755). The essentials: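 Human H9-derived neural crest stem cells, 60,000/well on Matrigel, 16 h at 37C, then 72 h chemical exposure after seeding-stopper removal. Migration into detection zone read as calcein-AM fluorescence (ex494/em517), relative to DMSO.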
Assay [7] is described as follows: ArunA_NOG_NucleusCount: ArunA Biomedical's Neurite Outgrowth (NOG) Assay for Nucleus Count (AID 2283756). The essentials:
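Human H9-derived differentiated neurons were exposed for 48 h right after seeding. Hoechst-stained nuclei gated by size and intensity were counted by automated high-content imaging as viable neurons. Loss of signal vs DMSO.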

Assay [8] is described as follows: ArunA_NOG_BranchPointsPerNeurite: ArunA Biomedical's Neurite Outgrowth (NOG) Assay for Branch Points Per Neurite (AID 2283759). The essentials: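 Automated image analysis traced neurites (processes >10 um) from valid cell bodies after Hoechst and βIII-tubulin staining. hNN cells from H9 embryonic stem cells, 48 h exposure. Fitted bidirectionally against DMSO.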

zebrafish Estrogen Receptor (ESR1), esr1 (gene 259252), sequence (P57717 whole entry, looked up, the tested form may be a part): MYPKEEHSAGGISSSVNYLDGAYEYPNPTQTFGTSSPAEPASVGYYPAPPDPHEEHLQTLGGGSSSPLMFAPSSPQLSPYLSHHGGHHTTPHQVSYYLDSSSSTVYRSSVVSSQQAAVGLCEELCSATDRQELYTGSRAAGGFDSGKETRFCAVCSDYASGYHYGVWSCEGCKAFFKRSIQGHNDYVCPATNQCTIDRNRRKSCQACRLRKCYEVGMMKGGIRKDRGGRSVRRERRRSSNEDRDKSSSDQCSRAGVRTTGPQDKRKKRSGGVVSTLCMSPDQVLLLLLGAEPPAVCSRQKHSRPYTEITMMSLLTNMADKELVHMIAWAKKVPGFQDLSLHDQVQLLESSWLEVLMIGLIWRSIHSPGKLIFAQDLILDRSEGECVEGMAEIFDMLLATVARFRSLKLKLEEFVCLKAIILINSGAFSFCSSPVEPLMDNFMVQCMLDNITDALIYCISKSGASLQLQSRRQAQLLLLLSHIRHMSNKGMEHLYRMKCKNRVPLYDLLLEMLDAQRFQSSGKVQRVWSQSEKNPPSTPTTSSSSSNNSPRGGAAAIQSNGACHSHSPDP

`CON(C)C(=O)Nc1ccc(Cl)c(Cl)c1`: the result in assay [1] and in assay [2] was inactive.

On to `CCOC(=O)CC(SP(=S)(OC)OC)C(=O)OCC` (stereo not given), for which, in assay [1], the molecule was classed as inactive.

Take `CCCCOC(=O)c1ccccc1C(=O)OCCCC`: in assay [3], the call was inactive.

As to `O=C(Nc1ccccc1)Nc1ccnc(Cl)c1`, the molecule was classed as inactive in assay [1].

What is called AC50 is the concentration giving half of the maximal activity seen. Regarding `CC(C)Oc1cc(-n2nc(C(C)(C)C)oc2=O)c(Cl)cc1Cl`, the AC50 in assay [3] was 18 µM (active). Moreover, the molecule was classed as inactive in assay [4] and in assay [2].

Take `CCOP(=S)(OCC)SCn1c(=O)oc2cc(Cl)ccc21`: in assay [1], the call was inactive.

Regarding `CCCCNC(=O)OCC#CI`, in assay [2], the molecule was classed as inactive.

For `COC(=O)N(OC)c1ccccc1COc1ccn(-c2ccc(Cl)cc2)n1`, the molecule was called inactive in assay [3] and in assay [2].

As to `C=CC1(C)OC(=O)N(c2cc(Cl)cc(Cl)c2)C1=O` (stereo not given), in assay [4], the call was inactive.

For the molecule `COP(=S)(OC)Oc1nc(Cl)c(Cl)cc1Cl`, the molecule was called inactive in assay [1] and in assay [2]. Also, the half-maximal activity concentration (AC50) in assay [3] is 3.31 µM (active); in assay [5] it was 5.58 µM (active).

Turning to `COc1ccc(C(c2ccc(OC)cc2)C(Cl)(Cl)Cl)cc1`, the call in assay [4] and in assay [2] was inactive.

With `CC(C)(C)c1ccc(CSc2cnn(C(C)(C)C)c(=O)c2Cl)cc1`, in assay [6], the AC50 was 0.0516 µM (active). Further, the molecule was called inactive in assay [7], in assay [8], in assay [3], in assay [4] and in assay [2].
